In PubChem BioAssay AID1321 (The Scripps Research Institute Molecular Screening Center, 2008):
About 2,600 (1.2%) of roughly 220,000 compounds were called active. This excerpt belongs to a sample that is enriched for actives. A number with no mark means an inactive call.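 How the source made its calls: active means activation above the mean of all tested compounds plus 3 SD, set per screening run (cut at about 8.8% in these data); inactive means the rest.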

Target: Wee1-like protein kinase (Homo sapiens) (UniProt P30291)
Assay: compounds stabilizing Wee1-luciferase fusion – cell-based, HeLa, Wee1K328M-luciferase, luminescence, primary screen (AID 1321);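 further: cells exposed to compound for 20 h before luminescence read; 0% = DMSO alone and 100% = MG132 at 30 µM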
Settings: HeLa Luc-Wee1K328M stability, at 5 µM, stronger effect = higher value, 100% = proteasome inhibitor MG132 effect

Point of comparison: `Fc1ccc(COc2cccc(-c3n[nH]c(=S)o3)c2)cc1`, reporter increase -0.05%. Against it:
- Cc1nc(-c2ccccc2)sc1-c1nnc(C2CC2)o1 — lower, -1.78%
- CCOC(=O)c1cc(Sc2ccccc2N)cc(C(=O)OCC)n1 — lower, -2.91%
- Cc1nnsc1C(=O)N/N=C/c1ccccc1Cl — higher, 2.61%
- COc1cccc(N(CC(=O)Nc2cccc(N(C)S(C)(=O)=O)c2)S(C)(=O)=O)c1 — lower, -1.32%
- CCN(CC)S(=O)(=O)c1ccc(NC(=O)CN(c2cccc(F)c2)S(C)(=O)=O)cc1 — lower, -1.26%
- O=C(CC1CCCCC1)NCc1ccco1 — higher, 0.37%
- O=C(Cc1ccc(F)cc1)NC1CCCC1 — lower, -1.42%
- Cc1ccc(S(=O)(=O)/N=C(/Nc2ccc3[nH]c(=O)[nH]c3c2)c2ccccc2)cc1 — lower, -1.22%
- COC(=O)c1ccccc1NS(=O)(=O)c1ccc2[nH]c(=O)[nH]c2c1 — lower, -1.86%
- O=C1/C(=C/c2coc3ccc(O)cc3c2=O)SC(=S)N1c1ccccc1 — higher, -0.03%
- COc1c(C=O)c(CCN(C)C(=O)c2ccc(F)cc2)cc2c1OCO2 — higher, 0.06%
- COc1ccc(-c2nnco2)cc1OC — lower, -2.71%
- CCOC(=O)Cc1cc(=O)[nH]c(/N=C(\N)Nc2ccc(OC)cc2)n1 — higher, 0.86%
- Oc1ccc2ccccc2c1C=Nc1ccccc1 — lower, -2.84%
- CCn1c2ccccc2c2cc(NC(=O)COC(=O)c3ccccc3Br)ccc21 — higher, 1.86%
- O=C(COC(=O)c1cc(S(=O)(=O)N2CCCCC2)ccc1Cl)NCc1ccco1 — higher, 5.36%
- Nc1ccc(C(=O)OCC(=O)NC2CCS(=O)(=O)C2)cc1[N+](=O)[O-] (centres undefined) — lower, -1.54%
- COc1ccccc1P(=O)(c1ccccc1)c1ccccc1NC(C)=O (centres undefined) — higher, 0.01%
- Cc1ccc(NC(=O)CSCC(=O)NC2CCCCC2)cc1 — higher, 0.26%
- Cc1ccc(-c2nc(CS(=O)CC(=O)NC3CCCC3)c(C)o2)cc1 (centres undefined) — higher, 2.35%
- Nc1nc(NC(=O)/C=C/c2ccc(F)cc2)nn1-c1ccccc1 — lower, -3.61%
- Oc1ccc(-c2nnc(Nc3ccccc3)c3ccccc23)cc1 — lower, -2.97%
- O=C1/C(=C/c2cccs2)SC(=S)N1C1CCS(=O)(=O)C1 (centres undefined) — higher, 2.22%
- O=C(O)CCCCc1nc2ccccc2s1 — higher, 1.81%
- COc1cccc2sc(NNC(=O)c3nc4ccccc4s3)nc12 — higher, 1.43%
- NNC(=O)c1ccc(COCC(F)(F)C(F)F)cc1 — higher, 2.09%
- COc1ccc(-c2csc(NC3OC(=O)c4ccccc43)n2)cc1 (centres undefined) — higher, 1.6%
- Cc1nnsc1C(=O)NCc1c(F)cccc1Cl — lower, -2.45%
- Cn1c(=O)c2c(nc(NCc3ccccc3)n2CC(N)=O)n(C)c1=O — lower, -2.48%
- OC(c1ccccc1)C(CN1CCOCC1)c1ccccc1 (centres undefined) — higher, 0.23%
- Cc1ccc(C(=O)OC(C)CN2CCOCC2)cc1 (centres undefined) — higher, 2.34%
- Cc1ccc2[nH]c(=O)c(CC=C(Cl)Cl)c(C)c2c1 — lower, -1.17%
- O=C(CN1CCOCC1)Nc1c(-c2ccccc2)c2cc(Br)ccc2[nH]c1=O — lower, -2.5%
- Cc1cc(Nc2ccc(N3CCOCC3)cc2)c2cccc(C)c2n1 — higher, 1.6%
- C/C(=N\Nc1cccc(C(=O)O)c1)c1ccc2c(c1)Nc1ccccc1S2 — higher, 2.58%
- Cc1ccsc1C(C(=O)NC1CCCCC1)N(C(=O)Cc1cccs1)C1CC1 (centres undefined) — lower, -1.86%
- Cc1cccc(N(C(=O)Cc2cccs2)C(C(=O)NC2CCCC2)c2ccsc2)c1 (centres undefined) — lower, -1.49%
- Nc1scc[n+]1Cc1cccc2cccnc12 — higher, 4.15%
- CC(C)=NN1C(=O)c2ccccc2NC1(C)C — higher, 2.65%
- CC(NC(=O)C(C)(C)C)C(c1cccs1)N1CCN(Cc2ccccc2)CC1 (centres undefined) — lower, -2.56%
- CCOC(=O)c1ccc(NC(=O)C2CC(=O)Nc3nc4ccccc4n32)cc1 (centres undefined) — lower, -0.26%
- O=C(Nc1ccccc1)C1CC(=O)n2c(nc3ccccc32)N1 (centres undefined) — lower, -0.1%
- Cn1nc(C(C)(C)C)c(NC(=O)c2sccc2Cl)c1C(C)(C)C — higher, 1.43%
- O=C1N=C(N2CCc3ccccc3C2)S/C1=C\c1ccc(O)cc1 — lower, -2.98%
- COc1cc(C(=O)Nn2c(O)c(C3=c4ccccc4=NC3=O)sc2=S)ccc1O — lower, -2.51%
- O=C(NCc1cccs1)c1ccc(Br)o1 — lower, -0.94%
- COc1ccccc1NC(=O)c1c(Br)cnn1C — higher, 3.35%
- O=C(O)C(c1ccccc1)C1(O)CCCCC1 (centres undefined) — higher, 7.89%
- CCN(CC)CCNC(=O)c1ccc(NC(=O)c2c(F)cccc2Cl)cc1 — higher, 1.18%
- Cc1ccc(NNC(=O)c2c(F)cccc2Cl)cc1Cl — higher, 0.76%

With `COc1cccc(N(CC(=O)Nc2cccc(F)c2)S(C)(=O)=O)c1` the reporter increase was 8.9% (active).
`O=C(CC1CCCCC1)NCc1ccc(F)cc1` was tested, and the reporter increase was 8.97% (active).
With `CC(OC(=O)c1ccc(NS(=O)(=O)c2ccc3[nH]c(=O)[nH]c3c2)cc1)C(=O)Nc1cccc(Cl)c1Cl` (centres undefined) the reporter increase was 24.1% (active).
For `Fc1ccc(COc2ccc(-c3nnco3)cc2)cc1`, the reporter increase was 16.2% (active).
In the case of `CCn1c2ccccc2c2cc(NC(=O)COC(=O)c3cc(S(=O)(=O)N4CCCCC4)ccc3Cl)ccc21`, the reporter increase was 11.6% (active).
With `Cc1ccc(NC(=O)CS(=O)CC(=O)N(c2ccccc2)C(C)C(=O)NC2CCCC2)cc1` (centres undefined) the reporter increase was 10.2% (active).
`COc1ccccc1OCc1nc2ccccc2s1` was tested, and the reporter increase was 10.1% (active).
In the case of `CC(CN1CCOCC1)c1ccccc1` (centres undefined), the reporter increase was 11.8% (active).
With `Cc1ccc2[nH]c(=O)c(CN3CCCCC3)c(-c3ccccc3)c2c1` the reporter increase was 11.8% (active).
For `Cc1ccccc1N(C(=O)Cc1cccs1)C(C(=O)NC1CCCCC1)c1cn(C)nc1C` (centres undefined), the reporter increase was 12.1% (active).
For `CC(=O)c1ccc(NC(=O)C2CC(=O)Nc3nc4ccccc4n32)cc1` (centres undefined), the reporter increase was 11.6% (active).
For `Cn1ncc(Br)c1C(=O)NCc1cccs1`, the reporter increase was 20.9% (active).
`O=C(NNc1cc(Cl)cc(Cl)c1)c1c(F)cccc1Cl` was tested, and the reporter increase was 9.07% (active).
